# In the library only some 1.6% were active in any assay of this set; here they are far more common.
# NPR1 activator – GC-A (human) enzyme activation | P16066 | actives 0.14% (n = 370,000) | activation, % at 10 µM | HEK293 GC-A cells, cGMP TR-FRET, EC30 ANP; 0% at EC30 ANP, 100% saturating ANP | AID 1671463; in the data active means activation above about 40%
# NPR2 activator – GC-B (human) receptor activation | AID 1920062 | HEK293-GC-B cells, CNP EC30, cGMP TR-FRET; 0% at EC30 CNP, 100% saturating CNP | activation, % at 10 µM | P20594 | actives 0.11% (n = 370,000);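 active means activation at 10 µM reaching about 35% in either raw or pattern-adjusted values, limit read from the data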
# Rev-erbA mod – Rev-erb alpha (human) modulation | P20393 | Rev-erbα–FITC-DNA binding, fluorescence polarization, 90 min | activity, % at 10 µM | actives 0.79% (n = 370,000);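 active means activity above about 14%, limit read from the data; passing the limit was not always enough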;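 further: 0% = DMSO wells with 35 nM protein and 100% = DMSO wells with 750 nM protein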
# PG9 binder – small molecules binding HIV-1 gp120 antibody PG9; AID 624416; inhibition, % at 6.7 µM; actives 0.43% (n = 360,000); TR-FRET gp120-PG9 antibody binding; in the data active means inhibition above about 8.5%
# V-ATPase pHluor – yeast V-ATPase proton transport regulation by pHLuorin; S. cerevisiae, pHLuorin cytosolic pH fluorescence; response, % at 10 µM; actives 0.37% (n = 350,000); in the data active means response mostly above about 7.3%, no sharp cut-off; inactive means mostly below about 5.4%; further: actives read high
# PG9 bind confirm – confirmation of small molecules binding HIV-1 gp120 antibody PG9; shares compounds with PG9 binder; TR-FRET PG9 antibody binding, biochemical; inhibition, % at 6.7 µM; actives 90% (n = 1,500); AID 651571; in the data active means inhibition above about 9%
# PGV04 Ab binding – PGV04 control antibody binding, counter-screen; inhibition, % at 6.7 µM; shares compounds with PG9 binder; actives 95% (n = 1,500); TR-FRET PGV04 antibody-gp120 binding, biochemical; in the data active means inhibition above about 9.5%
# PG9 bind DR – PG9 antibody binding, dose response; shares compounds with PG9 binder; TR-FRET PG9 antibody-gp120 binding inhibition; IC50, µM; 95 tested, under 10 active; AID 651848; in the data active means IC50 below about 10 µM
# PGV04 binding DR – PGV04 binding, dose response counter-screen; TR-FRET binding to control antibody PGV04; actives 20% (n = 95); AID 651937; shares compounds with PG9 binder; IC50, µM
# PG126 DR counter – PG126 binding, dose response counter-screen; shares compounds with PG9 binder; TR-FRET binding to antibody PG126, counterscreen; IC50, µM; actives 20% (n = 95); AID 651939
# * hit, by the source's call; i = inactive; x = no result given. Unless noted, no stated cut-off is given here; in the data, active means IC50 below about 9 µM; inactive means the rest.
SMILES,NPR1 activator,NPR2 activator,Rev-erbA mod,PG9 binder,V-ATPase pHluor,PG9 bind confirm,PGV04 Ab binding,others
Cc1cc(Br)cn2c(Cc3ccsc3)c(-c3cccc(Cl)c3)nc12,-2.6,-9.2,10.3,-0.4,x,x,x,
O=C(Cn1c2ccccc2c(=O)c2cc([N+](=O)[O-])ccc21)Nc1ccccc1Cl,-3.5,-4.9,9.5,11.9*,1.1,16.0*,18.2*,
O=C1CC(c2ccc(F)cc2)Cc2nc(NCc3ccco3)ncc21 (stereo unspecified),-1.8,1.0,6.2,9.4*,1.8,17.7*,22.7*,
Cc1ccc(-n2c(SCC(=O)NCC3CCCO3)nc3n[nH]c(C)c3c2=N)cc1Cl (stereo unspecified),-6.3,-13.7,2.8,-2.0,3.9,x,x,
CCCCc1ccc(-c2noc(CCC(=O)NCC)n2)cc1,-7.0,-6.0,-9.3,x,x,x,x,
COC(=O)[C@]12C[C@H](CC(=O)NCc3cccs3)C(=O)N(CCc3ccc(OC)c(OC)c3)C1=C[C@H](COCc1ccccc1)O[C@@H]2C,-3.2,3.7,2.8,x,x,x,x,
Cc1nnc2c(NCCc3ccccc3)nc3ccccc3n12,17.4,6.7,18.1,10.8*,2.4,49.3*,61.9*,
CCc1cc2cc(C(=O)N3CCN(c4ccccc4)CC3)sc2s1,-0.2,-12.3,5.8,20.2*,2.9,36.4*,39.7*,
O=C(Nc1c(-c2ccccc2)nc2ncccn12)c1ccc(F)cc1,2.9,3.5,-1.2,x,x,x,x,
CCN(CCCNC(=O)CCn1c(=S)[nH]c2cc3c(cc2c1=O)OCO3)c1cccc(C)c1,-6.5,-3.8,-0.9,10.1*,-5.4,11.6*,14.2*,
CCOc1ccc(N2CC(NC(=O)c3ccc4ccccc4c3)CC2=O)cc1 (stereo unspecified),-4.7,2.1,16.0,11.9*,1.8,11.5*,23.2*,
O=C1/C(=C/c2ccccc2)Oc2cc(OC(=O)N3CCOCC3)ccc21,1.4,-5.5,-2.7,1.4,-0.2,x,x,
Cc1ccnc(N2CCCC(C(=O)Nc3ccc(C)c(C)c3)C2)n1 (stereo unspecified),-2.9,6.1,-0.5,39.4*,-2.9,30.8*,42.3*,
CCOC(=O)c1cc2sccc2n1CC(=O)Nc1ccc(OC)cc1,-1.0,-0.7,6.8,12.4*,1.6,16.4*,30.6*,
CCOc1ccccc1-c1nc(C(N)=O)c2[nH]c(=O)n(-c3ccccc3)c2n1,-3.2,-2.3,-6.1,19.1*,-1.9,27.7*,58.5*,
CCOC(=O)Cn1c(=S)[nH]c2c(oc3ccc(Cl)cc32)c1=O,23.2,11.4,7.6,16.1*,-1.5,7.4,9.4*,
Cc1cc(Cl)ccc1OC(C)c1nnc(N)s1 (stereo unspecified),7.2,0.2,-0.7,10.5*,-3.9,6.9,9.0,
Cc1cc(N2CCN(CCO)CC2)n2nc(C)nc2n1,3.4,-9.5,-2.0,x,x,x,x,
COCCCNC(=O)C[C@H]1C[C@@]2(C(=O)OC)C(=C[C@H](COCc3ccccc3)O[C@@H]2C)N(Cc2ccccc2)C1=O,3.8,-2.3,3.4,x,x,x,x,
COc1cccc(-n2c(=O)[nH]cc(C(=O)Nc3ccc4c(c3)OCCO4)c2=O)c1,2.0,3.4,3.4,28.9*,6.0,7.3,8.6,
COP(=O)(O)C(COCCC(CC(C)C)NC(=O)OCc1ccccc1[N+](=O)[O-])NC(=O)OCc1ccccc1 (stereo unspecified),-0.4,-0.7,6.0,x,x,x,x,
COC(=O)c1cc2sc(Cl)cc2n1CC(=O)NCCC(C)C,-8.3,-13.7,14.3,10.7*,2.0,20.3*,23.9*,
CC1(C)Cc2c(c(N3CCOCC3)nc3sc(C#N)c(N)c23)CS1,22.3,18.5,3.6,-1.4,1.5,x,x,
CC[n+]1c(/C=C/c2ccc(N(C)C)cc2)ccc2ccccc21,-39.3,-34.8,-7.5,-49.7,-2.1,x,x,
Cc1ccccc1Nc1nc(N)nc(CSc2nc3ccccc3c(=O)n2C)n1,3.7,1.6,21.7,26.2*,1.5,72.9*,81.7*,
SMILES,NPR1 activator,NPR2 activator,Rev-erbA mod,PG9 binder,V-ATPase pHluor,PG9 bind confirm,PGV04 Ab binding,others
CCc1c(C(=O)Nc2ccc(OC)cc2)[nH]c(C)c1C(C)=O,3.4,-0.3,-4.1,0.7,2.4,x,x,
COC(=O)Nc1nc(-c2ccccc2)c(C(=O)c2ccccc2)s1,6.3,-14.1,19.1,20.1*,0.3,19.4*,19.4*,PG9 bind DR=>67.1;PGV04 binding DR=i;PG126 DR counter=i
COC(=O)C1CN(Cc2cn(Cc3ccc(OC)cc3)nn2)CCS(=O)(=O)N1Cc1ccccc1 (stereo unspecified),1.3,-0.5,-5.0,x,x,x,x,
CCc1cc2cccc(C)c2nc1SCC(=O)Nc1cc(C)on1,1.0,2.8,9.2,4.4,-0.4,x,x,
CCn1c(/C=C/c2cc[n+](C)cc2)nc2ccccc21,30.8,4.3,4.7,12.6*,-50.8,14.2*,15.8*,
CCc1cccc(CC)c1NC(=O)C1SC(=Nc2ccccc2C)C(c2nc3ccccc3s2)=C1N (stereo unspecified),-2.9,-1.8,-1.3,9.2*,-0.3,9.5*,12.7*,
CCOC(=O)c1sc(=NC(=O)c2ccccc2Br)n(C)c1C,21.2,-8.6,7.6,14.8*,-4.4,21.9*,44.5*,
O=C(O)c1ccc2c(c1)C(=O)N(c1cccc(C(=O)/C=C/c3ccccc3)c1)C2=O,-4.5,3.8,0.5,0.8,-2.7,x,x,
COc1ccc(C)c(NC(=O)[C@@H]2CCCN2S(=O)(=O)c2cccc3cccnc23)c1,0.6,-5.7,-2.2,x,x,x,x,
O=c1oc(CCCO)cc2ccc(C#CC3(O)CCCCC3)cc12,6.2,3.5,-0.9,-0.2,-0.2,x,x,
CCc1cc2c(SCC(=O)NC(=O)c3cccn3C)ncnc2s1,3.3,0.4,3.7,21.5*,-4.6,17.6*,34.2*,
C=CCN1C(=O)[C@@H](CC(=O)NCCc2ccccc2OC)[C@]2(C(=O)OC)CCCCC=C12,1.3,5.9,6.4,x,x,x,x,
Cc1ccc2c(Cl)c(C(=O)Nc3ccc4c(c3)OCO4)sc2c1,-0.7,4.0,11.0,14.4*,-1.2,26.4*,52.8*,
CCOC(=O)Nc1nc(C)c(C(=O)c2ccc(Cl)cc2)s1,-2.6,-4.7,3.9,10.2*,-1.1,16.6*,32.9*,
COc1ccccc1C(=O)n1ccc2ccc(-c3ccc4ccn(Cc5ccc(C#N)cc5)c4c3)cc21,-2.4,2.4,16.2,x,x,x,x,
COC(=O)c1ccc2ccn(CC(=O)NC3CCCCC3)c2c1,-2.4,-8.2,7.8,16.1*,-3.4,19.6*,31.6*,
Cc1cccc(CCNS(=O)(=O)c2ccc3c(c2)oc(=O)n3C)c1,0.9,1.7,6.6,18.1*,2.0,5.2,7.4,

# From PubChem BioAssay
